# Experimental data taken from PubChem BioAssay (EPA / NIEHS).
# Active and inactive are the calls of the source. The calls were made as follows: active = hit-call score of the fitted dose curve at least 0.9, where 1 is the maximum; inactive = score below 0.9.
# Test system: not listed separately
# Test: CCTE_Padilla_ZF_Score.Any: CCTE's 144 Hour Post-fertilization zebrafish Assay Score for Any Mortality or Malformation, Padilla Lab (AID 2284416)
# How it was run: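 Wild-type zebrafish embryos with chorions, one per well in 10% Hanks' from 6–8 hpf, dosed in sealed plates at 26 C, 14:10 h light:dark; rinsed at 5 dpf; blinded scoring at 6 dpf for death or malformation, versus DMSO.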
Structure (SMILES),AC50,outcome
O=S(=O)(OCC(F)(F)F)C(F)(F)C(F)(F)C(F)(F)C(F)(F)F,33.3 µM (active),
O=C(O)C(F)(F)C(F)(F)C(F)(F)C(F)(F)C(F)(F)C(F)(F)C(F)F,,inactive
NC(=O)C(F)(F)C(F)(F)C(F)(F)C(F)F,,inactive
CO[Si](C)(CCC(F)(F)C(F)(F)C(F)(F)C(F)(F)C(F)(F)C(F)(F)F)OC,,inactive
OCC(O)CC(F)(F)C(F)(F)C(F)(F)C(F)(F)C(F)(F)C(F)(F)C(F)(F)C(F)(F)F (configuration not stated),9.82 µM (active),
O=C(O)C(F)(F)C(F)(F)C(F)(F)OC(F)(F)F,,inactive
OCCCCC(F)(F)C(F)(F)C(F)(F)C(F)(F)F,29 µM (active),
O=S(=O)(O)CCC(F)(F)C(F)(F)C(F)(F)C(F)(F)F,,inactive
O=C(O)C(F)(F)C(F)(F)C(F)(F)C(=O)O,,inactive
C[Si](Cl)(Cl)CCC(F)(F)C(F)(F)C(F)(F)C(F)(F)C(F)(F)C(F)(F)F,,inactive
NC(O)(C(F)(F)F)C(F)(F)F,,inactive
O=C(O)C(F)(F)OC(F)(F)C(F)(F)OC(F)(F)C(F)(F)OC(F)(F)F,,inactive
OCC(O)CC(F)(F)C(F)(F)C(F)(F)C(F)(F)F (configuration not stated),,inactive
CCN(CCO)S(=O)(=O)C(F)(F)C(F)(F)C(F)(F)C(F)(F)C(F)(F)C(F)(F)C(F)(F)C(F)(F)F,,inactive
OC(O)C(F)(F)C(F)(F)F,,inactive
OCC(F)(F)C(F)(F)C(F)(F)C(F)(F)C(F)(F)C(F)(F)CO,62.4 µM (active),
C=CC(=O)OCCC(F)(F)C(F)(F)C(F)(F)C(F)(F)F,30 µM (active),

# Test system: TTR (gene 7276)
# Test: CCTE_GLTED_hTTR_0.125uM: CCTE's human Transthyretin (hTTR) Inhibition Assay, with 0.125uM TTR, Great Lakes Toxicology and Ecology Division (GLTED) Lab (AID 2284431);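 also: hits lower the fluorescence signal relative to DMSO baseline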
# How it was run: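 TTR 0.125uM + test chemical, 2 h; ANSA probe displacement; ex 380/em 475 fluorescence; signal loss vs DMSO control.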
row,Structure (SMILES),AC50
1,CCC(Cc1c(I)cc(I)c(N)c1I)C(=O)O (configuration not stated),2.1 µM (active)
2,O=C(c1ccccc1)c1ccc(O)cc1O,0.0464 µM (active)
3,CCN=C1C=CC(=C(c2ccc(N(CC)CC)cc2)c2ccc(N(CC)CC)cc2)c2ccccc21,1.85 µM (active)
4,CCN=c1cc2oc3cc(NCC)c(C)cc3c(-c3ccccc3C(=O)OCC)c-2cc1C,32.2 µM (active)
5,CCCCCCCC/C=C\CCCCCCCC(=O)N(C)CC(=O)O,3.75 µM (active)
